Assay outcomes as filed in PubChem BioAssay.
Hits are enriched below; roughly 1.6% of the tested compounds scored in any of these assays.
KCNQ2 enhance: enhances the rat KCNQ2 potassium channel. O88943. CHO-K1 KCNQ2, FluxOR thallium flux fluorescence; active compounds read high. B-score at 10 µM. actives 0.54% (n = 310,000). AID 2239;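 active = fluorescence ratio B-score at least 3 SD of library B-scores, with initial fluorescence B-score within 3 of them, cut at about 5.3 in these data; same plate scores as AID 2156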;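 note: B-score of peak minus minimum over baseline fluorescence ratio after K+ and Tl+ stimulus; positive B-score means potentiation of KCNQ2 with more thallium influx and brighter signal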
KCNQ2 inh: inhibitors of rat KCNQ2 potassium channel. O88943. CHO-K1 KCNQ2, FluxOR thallium flux, 20 min; active compounds read low. B-score at 10 µM. actives 1.1% (n = 310,000). AID 2156;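 active = fluorescence ratio B-score at most minus 3 library SDs, with starting brightness B-score within 2 library SDs, cut at about -5.5 in these data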
KCNQ2 inh conf: confirmation of rat KCNQ2 potassium channel inhibitors; shares compounds with KCNQ2 inh; KCNQ2-expressing cells, thallium flux, inhibition; active compounds read low; activity change, negative = inhibition, % at 10 µM; actives 57% (n = 1,000); AID 493025;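 note: 0% = vehicle wells and values are ratio percent relative to vehicle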
KCNQ1 spec: human KCNQ1 activity in KCNQ2 inhibitor specificity screen; shares compounds with KCNQ2 inh; KCNQ1-expressing cells, FluxOR thallium flux fluorescence; active compounds read low; activity change, negative = inhibition, % at 10 µM; actives 15% (n = 1,000); AID 493026;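 active = activity change at least 3 SD of negative controls below their mean in both duplicate wells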;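 note: CHO cells stably transfected with KCNQ1 and depolarized by potassium stimulus; peak minus minimum fluorescence over baseline after thallium addition; 0% = vehicle negative control and -100% = blank without thallium stimulus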
Target sequence (P51787 whole entry, looked up): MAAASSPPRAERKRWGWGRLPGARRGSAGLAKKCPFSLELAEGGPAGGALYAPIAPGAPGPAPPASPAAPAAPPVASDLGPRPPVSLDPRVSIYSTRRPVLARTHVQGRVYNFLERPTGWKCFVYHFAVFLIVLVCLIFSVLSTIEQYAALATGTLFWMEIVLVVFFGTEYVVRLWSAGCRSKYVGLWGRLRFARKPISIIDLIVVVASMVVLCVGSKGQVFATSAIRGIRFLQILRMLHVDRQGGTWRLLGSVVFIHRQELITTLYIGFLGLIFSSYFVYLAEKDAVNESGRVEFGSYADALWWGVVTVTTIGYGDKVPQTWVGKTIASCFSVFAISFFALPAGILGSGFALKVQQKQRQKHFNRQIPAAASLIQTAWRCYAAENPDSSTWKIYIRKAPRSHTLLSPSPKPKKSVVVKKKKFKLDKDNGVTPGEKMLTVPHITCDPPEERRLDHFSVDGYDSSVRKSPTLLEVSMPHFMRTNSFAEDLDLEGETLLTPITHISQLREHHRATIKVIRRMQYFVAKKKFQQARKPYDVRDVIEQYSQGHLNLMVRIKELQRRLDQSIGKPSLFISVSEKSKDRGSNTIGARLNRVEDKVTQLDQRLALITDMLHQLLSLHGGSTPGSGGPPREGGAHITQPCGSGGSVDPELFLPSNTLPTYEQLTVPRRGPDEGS
CHO Tl ctr: KCNQ2 inhibitor counter-screen hit in parental CHO cells; shares compounds with KCNQ2 inh; thallium flux counter-screen; active compounds read low; activity change, % at 10 µM; actives 14% (n = 1,000); AID 493029;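 note: 0% = vehicle negative controls with stimulus buffer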
KCNQ2 patch conf: rat KCNQ2 inhibition confirmed by electrophysiology | AID 588531 | shares compounds with KCNQ2 inh | calls only at 10 µM | actives 49% (n = 550) | KCNQ2-expressing cells, automated patch clamp current
Starred values were filed as active, the others as inactive; i = inactive; x = not tested or not shown; + = active, no number. Unless noted, the rule behind the calls is not given here.

SMILES	KCNQ2 enhance	KCNQ2 inh	KCNQ2 inh conf	KCNQ1 spec	CHO Tl ctr	others
CCN(CC)CCNCc1cc(Cl)c(OCC(=O)Nc2ccccc2)c(OC)c1	0.64	i	x	x	x
Cc1ccccc1CC1(CO)CCCN(C(=O)c2cccc(Cl)c2)C1 (centres undefined)	-6.8	-6.8*	-27%*	i	i	KCNQ2 patch conf=i
NS(=O)(=O)c1ccc(CCNS(=O)(=O)Cc2ccc(Cl)cc2)cc1	0.15	i	x	x	x
O=C(Nc1ccccc1)c1cn(CCBr)cn1	0.81	i	x	x	x
CCOC(=O)c1c(NC(=S)Nc2ccc(F)cc2)sc2c1CCC2	-7	-7*	i	i	i
CCN(CC)CCCNC(=O)c1oc2ccc(S(=O)(=O)N3CC(C)CC(C)C3)cc2c1C (centres undefined)	x	i	x	x	x
COC(C(=O)Nc1ccnn1C1CCN(Cc2ccc(C)s2)CC1)c1ccccc1 (centres undefined)	3.2	i	x	x	x
Cc1c(C(=O)N/N=C/c2ccccn2)nnn1-c1nonc1N	1.4	i	x	x	x
COc1ccc(C(=O)N/N=C2\CCc3ccccc32)cc1OC	0.19	i	x	x	x
O=C(COC(=O)c1cc(-c2ccco2)nc2ccccc12)NCc1ccccc1	-6.9	-6.9*	i	i	i
O=C(/C=C/c1ccccc1Cl)N(c1ccccn1)C1CCCCC1	-7.4	-7.4*	i	i	i
CC1=NN(C(=O)COc2ccccc2C)C(O)(c2ccc(Cl)cc2)C1 (centres undefined)	-8.1	-8.1*	-24%*	i	i	KCNQ2 patch conf=+
CCOC(=O)C1(CC2CC2)CCN(Cc2ccc(C(=O)OC)cc2)CC1	x	i	x	x	x
COc1ccc(CN(C)C(=O)c2sccc2-c2ccccc2)c(OC)c1	x	i	x	x	x
CC1CN(S(=O)(=O)c2cccc(C(=O)Nc3ccc(S(=O)(=O)Nc4ncccn4)cc3)c2)CC(C)O1 (centres undefined)	1.3	i	x	x	x
Clc1ccccc1OCc1nnc(-c2ccccc2Br)o1	x	i	x	x	x
CN(CC(=O)Nc1ccc(F)cc1)C(=O)COC(=O)COc1ccc(C#N)cc1	1	i	x	x	x
CCN(Cc1ccc(OC)c(COC)c1)CC1CCCN(CCc2cccc(F)c2)C1 (centres undefined)	x	i	x	x	x
COc1ccc(S(=O)(=O)N(CC(=O)NCc2ccccn2)Cc2ccccc2)cc1	x	i	x	x	x
COc1ccc(-c2cc(C(=O)Nc3ccccc3O)c3ccccc3n2)cc1OC	-6.9	-6.9*	i	i	i
COc1cccc(CNC(=O)CN2C(=O)CSc3ccc(S(=O)(=O)N4CCOCC4)cc32)c1	x	i	x	x	x
CN(CC(=O)Nc1cccc(F)c1)C(=O)CCc1nc2ccccc2c(=O)[nH]1	x	i	x	x	x
O=C(NCc1ccccc1)C(c1ccco1)N(C(=O)c1csnn1)c1ccccc1 (centres undefined)	x	i	x	x	x
O=C(N/N=C/c1cc(Br)c(O)c(Br)c1)c1cc2c(ccc3ccccc32)o1	-11	-11*	-53%*	-50%*	-54%*	KCNQ2 patch conf=i
Cc1ccc(C)c(N2CCN(C(=O)c3ccc4c(c3)c(C)c(C)n4C)CC2)c1	-6.6	-6.6*	i	i	i
SMILES	KCNQ2 enhance	KCNQ2 inh	KCNQ2 inh conf	KCNQ1 spec	CHO Tl ctr	others
CCn1c(C(=O)N2CCc3ccccc3C2)cc2oc3ccccc3c21	-6.8	-6.8*	-44%*	-52%*	-44%*
CCN(CC)CC(=O)NC12CC3CC(CC(C3)C1)C2	x	i	x	x	x
COCCNC(=O)Cc1cn(C)c2ccccc12	1.1	i	x	x	x
CCCN(C(=O)CSCc1ccc(Cl)cc1)c1c(N)n(Cc2ccccc2)c(=O)[nH]c1=O	x	i	x	x	x
CCNc1nc(NC(C)C)nc(SCCOC(=O)c2ccccc2)n1	x	i	x	x	x
CN(C(=S)Nc1ccc(F)cc1)C(c1ccccc1)c1ccccc1	x	i	x	x	x
Cc1ccc(OCCCN2CCOCC2)cc1	0.58	i	x	x	x
COc1cccc(C(=O)NC(=S)Nc2ccccc2N2CCOCC2)c1	-8.7	-8.7*	-29%*	i	i	KCNQ2 patch conf=+
COc1ccc(C2SCC(=O)N2CC23CC4CC(CC(C4)C2)C3)cc1 (centres undefined)	-6.9	-6.9*	-33%*	i	i	KCNQ2 patch conf=i
N#C/C(=C\c1cccnc1)C(=O)Nc1cccc2ccccc12	-6.7	-6.7*	i	i	i
O=c1cc(C(F)(F)F)[nH]c(=S)n1-c1ccccc1	0.53	i	x	x	x
O=C(NCc1ccccc1Cl)c1cnccn1	1.2	i	x	x	x
Cc1ccccc1SCC(=O)Nc1cc(C(F)(F)F)ccc1N1CCOCC1	-9.5	-9.5*	-30%*	i	i	KCNQ2 patch conf=i
CCC(C)(C)n1nnnc1C(c1ccc(C)cc1)N(Cc1ccco1)Cc1cccs1 (centres undefined)	-9.9	-9.9*	i	i	i
COc1ccccc1C1NC(=O)NC(C)=C1C(=O)OC1CCC(C)CC1 (centres undefined)	0.05	i	x	x	x
NC(CSCc1cccc(Br)c1)C(=O)O (centres undefined)	-6	-6*	x	x	x
Cc1nn(-c2ccccc2)c(/N=C/c2ccccc2O)c1-c1ccccc1	-11	-11*	-43%*	-50%*	-43%*	KCNQ2 patch conf=i
C/C(=N\NC(=O)c1c[nH]c2ccccc12)c1ccc(C)o1	0.24	i	x	x	x
CCc1nn(CC(=O)N2CCN(c3ccc(OC)cc3)CC2)c(=O)c2cc3occc3n12	x	i	x	x	x
COc1ccccc1NC(=O)c1cc(-c2cc(OC)c(OC)c(OC)c2)nc2ccccc12	-8.9	-8.9*	i	i	i
Oc1ccccc1CN1CCCC(N2CCc3ccccc3C2)C1 (centres undefined)	x	i	x	x	x
CCNc1nc2cccnc2s1	x	i	x	x	x
Oc1ccc(CN2CCCCC2)c2cccnc12	0.21	i	x	x	x
COc1ccccc1OCCCCOc1ccccc1C(C)=O	0.77	i	x	x	x
c1ccc(-c2noc(-c3ccccc3-c3ccccc3)n2)cc1	-8.6	-8.6*	-24%*	i	i	KCNQ2 patch conf=i
SMILES	KCNQ2 enhance	KCNQ2 inh	KCNQ2 inh conf	KCNQ1 spec	CHO Tl ctr	others
COc1cccc(-c2nc(-c3ccc4c(c3)-c3ccccc3S4(=O)=O)c(-c3ccccc3)[nH]2)c1OC	-8.9	-8.9*	-26%*	i	i	KCNQ2 patch conf=i
COc1ccc(C(=O)N2CCN(C)C(=O)[C@@H]2C)cc1OC1CCN(C(C)=O)CC1	1.1	i	x	x	x
Cc1ccc(NC(=O)C(c2ccccc2)C2CCCC2)cc1 (centres undefined)	x	i	x	x	x
Cc1ccc(COc2cccc3c2CCN(Cc2ccc(F)cc2)C3=O)cc1	x	i	x	x	x
Cc1ccc(NC(=O)C2CCCN(S(=O)(=O)c3c(C)noc3C)C2)c(Br)c1 (centres undefined)	0.36	i	x	x	x
Cc1ccc(-c2cc(C(=O)N3CCCCC3)c3ccccc3n2)cc1C	-9.3	-9.3*	-36%*	i	i	KCNQ2 patch conf=+
CC1=NOC(=O)/C1=C/c1ccc(O)cc1	1.9	i	x	x	x
